Source: PubChem BioAssay (National Center for Advancing Translational Sciences (NCATS))
Only a selection was taken, and hits are over-represented in it overall.
TDP1 block = qHTS Assay for Inhibitors of Tyrosyl-DNA Phosphodiesterase (TDP1). Tyrosyl-DNA phosphodiesterase 1 (Homo sapiens), Q9NUW8. recombinant TDP1, AlphaScreen DNA substrate cleavage. Potency, µM (titrated, usually from 130 µM), for the others: at the highest dose activity change, negative = inhibition, most hits filed as inhibitors. 0.28% of 350,000 active. AID 485290, 2010; further: nearly all actives have a fitted effect of over 40% in size
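E. coli-derived human Tdp1, 1 nM final. Cpd preinc 15 min RT; substrate 15 nM final, 5 min RT; AS bead mix 10 ug/ml final, 10 min RT. Signal loss = tyrosine-FITC cleavage. No-enzyme wells = max signal.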
KAT2A inh = qHTS Assay for Inhibitors of GCN5L2 | GCN5L2 HAT assay, ThioGlo1 CoA-SH fluorescence | Potency, µM (doses to about 58.9 µM), for inactives: at the highest dose activity change, negative = inhibition, hits mostly inhibitors | Histone acetyltransferase KAT2A (Homo sapiens), Q92830 | 0.21% of 390,000 active
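Compounds, pin-transferred from DMSO stocks, meet 20nM GCN5L2 for 15 min before the reaction begins with H3(1-25) peptide (75uM) and acetyl-CoA (70uM). Thiol-reactive ThioGlo1 reports CoA release over 20 min at room temperature.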
BLM helicase inh = qHTS Assay for Inhibitors of Bloom's syndrome helicase (BLM); RecQ-like DNA helicase BLM (Homo sapiens), P54132; recombinant BLM DNA unwinding, fluorescence dequenching; Potency, µM (top dose mostly 56.1 µM), for the others: at the top dose activity change, negative = inhibition, usual class: inhibitors; 0.2% of 350,000 active;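 further: plate controls were vehicle for no effect and no enzyme for full effect; nearly all actives have a fitted effect of over 35% in size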
APEX1 inh = qHTS Assay for Inhibitors of the Human Apurinic/apyrimidinic Endonuclease 1 (APE1); DNA repair nuclease/redox regulator APEX1 (Homo sapiens), P27695; recombinant APE1, TAMRA/BHQ-2 abasic DNA cleavage fluorescence; Potency, µM (titrated, usually from 65.8 µM), without a hit: at the top dose activity change, negative = inhibition, hits mostly inhibitors; 0.35% of 350,000 active;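 further: plate controls were vehicle for no effect and reference inhibitor for full effect; nearly all actives have a fitted effect of over 55% in size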
Target sequence (P27695 whole entry, looked up): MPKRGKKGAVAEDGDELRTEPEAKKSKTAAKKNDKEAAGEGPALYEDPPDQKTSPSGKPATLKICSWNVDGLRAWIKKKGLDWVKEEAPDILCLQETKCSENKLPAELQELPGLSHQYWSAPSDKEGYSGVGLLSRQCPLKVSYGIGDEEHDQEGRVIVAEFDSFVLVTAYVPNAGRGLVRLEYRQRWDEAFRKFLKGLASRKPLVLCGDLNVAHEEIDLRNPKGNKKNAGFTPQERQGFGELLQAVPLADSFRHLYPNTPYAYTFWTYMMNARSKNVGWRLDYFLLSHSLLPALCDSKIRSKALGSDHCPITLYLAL
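APE1 at 0.75 nM final was preincubated with compound 15 min at room temperature, then 50 nM double-stranded THF abasic-site substrate (5'-TAMRA/3'-BHQ-2) was added. Fluorescence (ex 525/em 598 nm) was read kinetically; third-minus-first read gave activity.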
KDM4E inh = qHTS Assay for Inhibitors of Human Jumonji Domain Containing 2E (JMJD2E) | JMJD2E catalytic domain, FDH-coupled NADH fluorescence (FDH is formaldehyde dehydrogenase) | 1.6% of 230,000 active | Potency, µM (doses to about 57.1 µM), inactives show at the highest dose activity change, negative = inhibition, actives largely listed as inhibitors | Lysine-specific demethylase 4E (Homo sapiens), B2RXH2; active means well fitted inhibition curve with a large enough effect, not every such curve was filed as active; inconclusive means small, poorly fitted or top-dose-only effect, or another doubt; inactive means no such curve, though single readings can be large or run the other way;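 further: 0% = wells with enzyme and -100% = buffer wells without enzyme; nearly all actives have a fitted effect of over 50% in size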
Target sequence (B2RXH2 1-337 limits assumed): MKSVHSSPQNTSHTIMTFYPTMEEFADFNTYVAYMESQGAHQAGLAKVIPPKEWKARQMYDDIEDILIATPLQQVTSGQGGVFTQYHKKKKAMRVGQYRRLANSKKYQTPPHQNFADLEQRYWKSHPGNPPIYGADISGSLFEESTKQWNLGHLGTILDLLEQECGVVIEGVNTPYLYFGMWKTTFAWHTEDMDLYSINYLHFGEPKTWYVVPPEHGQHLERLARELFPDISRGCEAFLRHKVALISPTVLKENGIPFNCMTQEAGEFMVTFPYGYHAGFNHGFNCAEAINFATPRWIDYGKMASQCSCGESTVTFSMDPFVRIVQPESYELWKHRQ
RECQ1 inh-1 = qHTS Assay for Inhibitors of RecQ-Like Dna Helicase 1 (RECQ1). Potency, µM (top dose mostly 57.3 µM), for inactives: top-dose activity, negative = inhibition, hits mostly inhibitors. RECQ1 DNA unwinding, red fluorescence kinetic read. AID 2549, 2010. ATP-dependent DNA helicase Q1 (Homo sapiens), P46063. 0.54% of 240,000 active;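 further: plate controls were vehicle for no effect and no enzyme for full effect; nearly all actives have a fitted effect of over 30% in size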
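50 nM RECQ1T1 preincubated 15 min with compound in Tris pH 8.0 buffer with MgCl2, DTT, Tween-20 and 2.5 ug/ml poly(dI-dC); started with 200 nM TAMRA/BHQ-2 forked duplex and 2 mM ATP. Unwinding read as fluorescence (525/598 nm), two reads 2 h apart.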
RECQ1 inh conf = Confirmation qHTS Assay for Inhibitors of RecQ-Like Dna Helicase 1 (RECQ1) | shares compounds with RECQ1 inh-1 | RECQ1 helicase DNA unwinding, fluorescence | Potency, µM (highest dose often 229 µM), without a hit: at the highest dose activity change, negative = inhibition, hits mostly inhibitors | 28% of 610 active; further: nearly all actives have a fitted effect of over 45% in size
ADP FP counter = Counterscreen for RECQ1 Inhibitors: ADP Fluorescence Polarization Displacement Assay; AID 2711, 2010; shares compounds with RECQ1 inh-1; ADP fluorescence polarization displacement counterscreen; 27% of 530 active; Potency, µM (top dose mostly 228 µM), inactives show at the top dose activity change, negative = inhibition, hits mostly inhibitors; further: nearly all actives have a fitted effect of over 45% in size
RECQ1 inh-2 = Confirmation qHTS Assay for Inhibitors of RecQ-Like Dna Helicase 1 (RECQ1) - Round 2 Cherry Picks. recombinant RECQ1 DNA unwinding, red fluorescence. 15% of 1,100 active. shares compounds with RECQ1 inh-1. Potency, µM (top dose mostly 119 µM), inactives show at the top dose activity, negative = inhibition, hits mostly inhibitors. AID 504841, 2011; further: nearly all actives have a fitted effect of over 50% in size
* = called active by the depositor; i = inactive; ? = inconclusive; . = not tested or not shown; [ ] = another dose, or the depositor's remark. Unless noted, the call rests on the fitted dose curve; in most records, active means well fitted curve in the direction sought with a large enough effect; inconclusive means small, poorly fitted or top-dose-only effect, or another doubt; inactive means no such curve, though single readings can be large; an effect the other way counts as inactive or inconclusive. Unless noted, on the % scale 0 is the no-effect control and ±100 the full control effect; potency means the concentration at half of the fitted maximal effect.

SMILES	TDP1 block	KAT2A inh	BLM helicase inh	APEX1 inh	KDM4E inh	RECQ1 inh-1	RECQ1 inh-2	others
CC(=O)c1ccc2c(c1)C1C=CCC1C(c1ccncc1)N2 (stereo unspecified)	7%	-5%	-29%	?	?	?	36%
N=C1/C(=C\c2coc3ccccc3c2=O)C(=O)N=C2SC(c3ccncc3)=NN12	.	?	?	-3%	281%	?	?
Cc1ccc(/C=C/C(=O)c2nc3ccccc3[nH]2)cc1	2%	-5%	-21%	-6%	5%	10µM*	-29%	RECQ1 inh conf=2%[114 µM];ADP FP counter=-14%[91.9 µM]
Cc1nn(CC(=O)N2CCN(c3ccccc3)CC2)c(=O)c2cc3cc(F)ccc3n12	7%	-5%	0%	.	.	.	.
CC1CCc2cc(F)cc3c2N1C(=O)C(C(=O)Nc1cnccn1)C3=O (stereo unspecified)	2%	.	.	.	.	.	.
CC(C)OCCCNC(=O)CN1C(=O)COc2ccc(S(=O)(=O)N3CCOCC3)cc21	0%	-2%	0%	.	.	.	.
COc1ccc2c(C(=O)CN3CCN(c4ccccc4)CC3)c[nH]c2c1	2%	?	-2%	3%	-6%	?	-18%
COc1cc(/C=C(\C#N)C(=O)Nc2cc(C(F)(F)F)ccc2Cl)ccc1OCC(=O)Nc1cccc(C(F)(F)F)c1	0%	-4%	-1%	6%	2%	-3%	.
COc1cc(/C=C(\C#N)C(=O)Nc2cccc3ncccc23)cc(OC)c1OC	5%	-6%	1%	-4%	?	-3%	.
CCCCCCC(=O)O	2%	-5%	.	8%	.	-1%	.
O=c1[nH][nH]c(C(F)(F)F)c1C=Nc1ccccc1	0%	41%	-5%	15%	-2%	-10%	.
C[C@H]1Cc2c(COc3ccccc3)nc3c(c2CO1)CN(C(=O)c1cccnc1)CC3	7%[21 µM]	.	0%[12.4 µM]	-2%[12.4 µM]	9%[11.4 µM]	i[11.5 µM]	.
O=C(CNS(=O)(=O)c1c(Cl)cccc1Cl)OCC(=O)c1ccc[nH]1	-3%	-6%	-26%	7%	2%	?	-23%
COc1ccc(NS(=O)(=O)c2ccc(O)c(NC(=O)c3ccc(S(=O)(=O)N4CCCC4)cc3)c2)cc1	3%	-6%	-6%	-2%	5%	5%	.	RECQ1 inh conf=8%;ADP FP counter=5%
COc1ccccc1NC(=O)c1ccc2ccccc2c1	-11%	.	.	.	.	.	.
C=CCn1c(SCC(=O)O)nnc1-c1cccs1	-5%	-7%	2%	-1%	?	-3%	.	RECQ1 inh conf=-4%;ADP FP counter=5%
COc1ccc(NCc2nnc(SCC(=O)Nc3nc(-c4ccccc4)cs3)n2-c2ccccc2)cc1	-3%	0%	1%	2%	-2%	4%	.	RECQ1 inh conf=15%;ADP FP counter=?
Cn1c(C=O)c(C#CC(C)(C)O)c2ccccc21	-4%	-16%	.	3%	.	.	.
Cc1c(Cl)c(C(F)F)nn1CC(=O)NC1C(=O)N2C(C(=O)O)=C(CSc3nnnn3C)CSC12 (stereo unspecified)	.	-8%	-1%	?	-5%	-3%	.	RECQ1 inh conf=-4%;ADP FP counter=?
CCOc1ccccc1/C=C(\NC(=O)c1ccccc1)C(=O)NCCC(=O)O	5%	2%	6%	-3%	7%	-16%	.	RECQ1 inh conf=0%;ADP FP counter=2%
Cc1noc(C)c1-c1cc(NCc2cccs2)ncn1	.	-23%	0%	-1%	.	2%	.
COc1ccccc1-n1c(C)cc(/C=C2/C(=N)N3C(=NC2=O)SN=C3S(C)(=O)=O)c1C	8%	-24%	-5%	-8%	?	-16%	.
CCNc1ccc2c(Cl)cc(=O)oc2c1	6%	-6%	0%	-4%	?	35µM*	-38%
Cc1c(Cl)cnc(NC(=O)COC(=O)c2ccc([N+](=O)[O-])s2)c1Cl	-13%	-27%	-27%	?	-23%	28µM*	10µM*
CCCCCn1ncc2c3sc(C)cc3n(C)c2c1=O	-8%	.	.	.	.	.	.
SMILES	TDP1 block	KAT2A inh	BLM helicase inh	APEX1 inh	KDM4E inh	RECQ1 inh-1	RECQ1 inh-2	others
COc1cc([N+](=O)[O-])cc(/C=N/NC(=O)c2ccc(NC(=O)c3ccc(C)cc3)cc2)c1O	-5%	0%	-4%	2%	6%	i	.
NC(N)=NCCC[C@H](N)C(=O)NCC(=O)N[C@@H](CC(=O)O)C(=O)O	5%	-1%	5%	-7%	.	-13%	.
O=C(N/N=C/c1cc([N+](=O)[O-])ccc1O)C12CC3CC(CC(C3)C1)C2	11%	-7%	-5%	-4%	?	-2%	.
COc1ccc(OCc2cc(C3Nc4ccccc4C(=O)N3Cc3ccccc3)ccc2OC)cc1 (stereo unspecified)	1%	.	.	.	.	.	.
O=C(Nc1ccc(-n2nncc2-c2ccco2)cc1)c1cc2ccccc2oc1=O	40µM*	-6%	-18%	?	2%	6.3µM*	?	RECQ1 inh conf=4.5µM*;ADP FP counter=4%[91.9 µM]
Oc1ccc(/C=N/n2c(-c3ccccc3)n[nH]c2=S)cc1Br	8%	-22%	-4%	21%	.	.	.
CN(C)CCCNc1cc(N2CCN(C3CCCCC3)CC2)c2noc3c2c1C(=O)c1ccccc1-3	12%	-2%	36%	.	.	.	.
